The source of these data is PubChem BioAssay (NCI).

SMILES strings stand for the structures. Compounds without any hit were thinned out: in the full panel of roughly 83,000, 20% have a hit.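 Single-dose data. Exposure time 48 hours. Values below 10 considered active.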 A number with no mark means an inactive call. Active and inactive are the calls of the source.

Some test systems named below: NCI-H23 lung; NCI-H226 lung; NCI-H322M lung; HOP-62 NSCLC; NCI-H460 lung; HOP-92 NSCLC; NCI-H522 lung; A549/ATCC NSCLC; 786-0 renal; COLO 205 colon; DU-145 prostate; K-562 leukemia; MALME-3M melanoma; MDA-MB-231 breast; RXF 393 renal; SF-268 CNS; SF-295 CNS; SF-539 CNS; UACC-257 melanoma; M14 melanoma.
Common to all, as to experiment: NCI-60 one-dose screen, 48 h (100 = growth as untreated, 0 = no growth, -100 = all killed)
Holding throughout (details): 10 µM unless noted

For `CCCCCCC/C=C/[C@H]1O[C@]23C(=O)C[C@@]4(C[C@@H](OC5OC(CO)C(O)C(O)C5O)C[C@@H]4[C@H]2C=C1C)OC3=O` (stereo not given in full), the growth in the test on NCI-H23 lung was 40.8%; with NCI-H226 lung, 65.2%; in the test with NCI-H322M lung, 56.2%; with HOP-62 NSCLC it was 17.3%; with NCI-H460 lung, 49%; with HOP-92 NSCLC it was 59%. For the same compound, the growth was -44.7% (active) with NCI-H522 lung; 62.2% in the test with A549/ATCC NSCLC; 5.03% (active) in the test with 786-0 renal; 35.9% in the test on COLO 205 colon; 39.8% in the test with DU-145 prostate; 9.99% (active) with K-562 leukemia. Moreover, the growth with MALME-3M melanoma was 7.25% (active); in the test with MDA-MB-231 breast it was 5.73% (active); with RXF 393 renal, -43.7% (active); in the test with SF-268 CNS, 48.3%; in the test with SF-295 CNS, 58.5%; with SF-539 CNS, -14.3% (active). Also, the growth was 29% in the test on UACC-257 melanoma and -12.2% (active) in the test with M14 melanoma.

On to `O=C(/C(=C/c1ccc([N+](=O)[O-])cc1)SCc1ccccc1)c1ccc(Cl)cc1`, for which the growth in the test on NCI-H23 lung was 70.9%; in the test on NCI-H226 lung it was 68.4%; with NCI-H322M lung, 105%; in the test with HOP-62 NSCLC, 80.3%; with NCI-H460 lung, 87.4%; in the test on HOP-92 NSCLC, 71.1%. The growth was 41.4% with NCI-H522 lung; 82.7% with A549/ATCC NSCLC; 86.9% with 786-0 renal; 70.3% in the test on COLO 205 colon; 79.3% in the test with DU-145 prostate; 5.41% (active) with K-562 leukemia. Also, the growth in the test with MALME-3M melanoma is 85.3%; with MDA-MB-231 breast it was 54.8%; in the test on RXF 393 renal, 67.3%; in the test with SF-268 CNS it was 86.5%; with SF-295 CNS, 90.3%; with SF-539 CNS it was 94.3%. In addition, the growth was 90.2% in the test with UACC-257 melanoma and 67.3% in the test on M14 melanoma.

`COc1ccc(/C=C/C(=O)c2ccc(NC(=O)CSc3nnc(-c4ccc(OC)c(OC)c4)n3-c3ccccc3)cc2)cc1`: the growth with NCI-H23 lung was 21.3%; with NCI-H226 lung, 80.7%; in the test on NCI-H322M lung it was 99.1%; with HOP-62 NSCLC, 48.5%; in the test on NCI-H460 lung it was 91.3%; with HOP-92 NSCLC, 52.7%. Moreover, the growth in the test on NCI-H522 lung was -60.9% (active); in the test on A549/ATCC NSCLC, 80%; in the test with 786-0 renal it was -67% (active); with COLO 205 colon it was 26.7%; with DU-145 prostate it was 40.8%; with K-562 leukemia, 8.42% (active). In addition, the growth is -75% (active) in the test on MALME-3M melanoma; 1.36% (active) with MDA-MB-231 breast; 94.4% in the test with RXF 393 renal; 80.6% in the test with SF-268 CNS; 91.4% in the test with SF-295 CNS; 87.5% with SF-539 CNS. The growth was 90% in the test on UACC-257 melanoma and 36.2% with M14 melanoma.

In the case of `CN(C)CCCn1c2c(c3cc(-c4ccco4)ccc3c1=O)C(=O)c1ccccc1-2`, the growth was 71.8% in the test with NCI-H23 lung; 77.2% with NCI-H226 lung; 81.3% in the test with NCI-H322M lung; 59.2% in the test with HOP-62 NSCLC; 46.3% in the test with NCI-H460 lung; 71.6% in the test with HOP-92 NSCLC. Moreover, the growth was 59.9% in the test on NCI-H522 lung; 67.7% in the test with A549/ATCC NSCLC; 69.2% in the test with 786-0 renal; 52.9% with COLO 205 colon; 66.8% in the test with DU-145 prostate; -75.1% (active) in the test on K-562 leukemia. For the same compound, the growth in the test with MALME-3M melanoma is 113%; in the test on MDA-MB-231 breast it was 53.3%; with RXF 393 renal it was 75.5%; in the test with SF-268 CNS, 72.3%; in the test on SF-295 CNS, 82.6%; in the test on SF-539 CNS, 63.9%. Besides, the growth in the test on UACC-257 melanoma was 102%; in the test with M14 melanoma it was 81.2%.

For `O=c1[nH]c(-c2cccc(F)c2)cc2cc(F)ccc12`, the growth in the test on NCI-H23 lung is 45.9%; in the test on NCI-H226 lung it was 96.3%; in the test with NCI-H322M lung, 59.1%; in the test with HOP-62 NSCLC, 31.9%; with NCI-H460 lung, 13.9%; in the test on HOP-92 NSCLC, 70.7%. In addition, the growth in the test on NCI-H522 lung is 11.3%; with A549/ATCC NSCLC it was 25.6%; with 786-0 renal, 44.2%; in the test on COLO 205 colon, -2.11% (active); in the test on DU-145 prostate, 30.1%; with K-562 leukemia, 14.1%. For the same compound, the growth in the test on MALME-3M melanoma is 73%; in the test with MDA-MB-231 breast, 49.8%; with RXF 393 renal, 9.93% (active); with SF-268 CNS, 68.4%; in the test with SF-295 CNS, 8.3% (active); in the test with SF-539 CNS it was -1.4% (active). Besides, the results for the growth in the test with UACC-257 melanoma and with M14 melanoma were 55.3% and 20.3%, respectively.

As for `Nc1cc(N)nc(SCC(=O)O)n1`, the growth in the test on NCI-H23 lung was 102%; with NCI-H226 lung, 103%; in the test with NCI-H322M lung it was 102%; in the test with HOP-62 NSCLC, 104%; in the test on NCI-H460 lung, 106%; in the test with HOP-92 NSCLC it was 97.3%. The growth with NCI-H522 lung is 79.7%; in the test on A549/ATCC NSCLC it was 88%; in the test on 786-0 renal it was 99.1%; in the test on COLO 205 colon, 114%; with DU-145 prostate, 104%; in the test with K-562 leukemia, 101%. The growth with MALME-3M melanoma is 103%; with MDA-MB-231 breast, 95.4%; in the test with RXF 393 renal it was 115%; with SF-268 CNS it was 101%; in the test with SF-295 CNS it was 106%; in the test on SF-539 CNS it was 102%. The growth was 84.8% in the test with UACC-257 melanoma and 102% in the test on M14 melanoma.

Turning to `CCOC(=O)C1=C(C)n2nc(CC#N)c(C#N)c2NC1c1ccc(CC)cc1` (stereo not given), the growth was 85.6% with NCI-H23 lung; 87.6% with NCI-H226 lung; 85.6% in the test with NCI-H322M lung; 81.7% in the test with HOP-62 NSCLC; 104% in the test with NCI-H460 lung; 85.9% in the test on HOP-92 NSCLC. For the same compound, the growth is 85.5% in the test with NCI-H522 lung; 96.5% in the test on A549/ATCC NSCLC; 106% in the test on 786-0 renal; 97.8% in the test with COLO 205 colon; 106% with DU-145 prostate; 106% in the test on K-562 leukemia. The growth with MALME-3M melanoma was 86.8%; with MDA-MB-231 breast it was 87.5%; with RXF 393 renal, 107%; in the test with SF-268 CNS it was 99.1%; with SF-295 CNS it was 101%; in the test on SF-539 CNS, 110%. Moreover, the growth with UACC-257 melanoma was 111%; in the test with M14 melanoma, 91.5%.

Consider `Cc1c(Cl)cccc1NC(=O)c1sc2nc3c(cc2c1N)CCCCC3`, for which the growth is 48% in the test with NCI-H23 lung; 71.6% in the test on NCI-H226 lung; 49.8% in the test with NCI-H322M lung; 43.2% with HOP-62 NSCLC; 16.4% in the test on NCI-H460 lung; 37.8% in the test with HOP-92 NSCLC. For the same compound, the growth in the test with NCI-H522 lung is 10%; with A549/ATCC NSCLC, 34.5%; in the test on 786-0 renal, 32.1%; in the test on COLO 205 colon, 9.8% (active); with DU-145 prostate, 15.6%; with K-562 leukemia, 8.36% (active). The growth is 68.9% in the test with MALME-3M melanoma; 48.4% in the test on MDA-MB-231 breast; 22.8% in the test on RXF 393 renal; 54.2% with SF-268 CNS; 32% in the test on SF-295 CNS; 13.9% with SF-539 CNS. For the same compound, the growth in the test on UACC-257 melanoma was 67%; in the test on M14 melanoma, 2.84% (active).
